CHT allo act = allosteric activators of human choline transporter CHT | CHT-expressing cells, membrane potential dye, choline EC20; stronger effect = higher value; LV-AA mutant CHT in HEK293 cells | B-score at 10 µM | 0.49% of 310,000 active;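 active = initial fluorescence not abnormally high and integrated response B-score, plate-corrected, over 3 SD above library mean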
PKA-R2B activ = activates the human PKA-R2B holoenzyme complex | P22694+P31323 | PKA-R2B holoenzyme dissociation, Cy5-IP20 fluorescence polarization; R2B truncated from residue 108, S112A mutant; 0% DMSO only, 100% 113 µM cGMP | activation, % at 11.4 µM | 0.079% of 340,000 active | AID 504700;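 active = activation above a cutoff set at the mean over all compounds plus 3 SD, cut at about 18% in these data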;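 note: higher means more holoenzyme dissociation and a rise in polarization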
Target sequence (P31323 whole entry, looked up, other chains not shown, the tested form may be a part): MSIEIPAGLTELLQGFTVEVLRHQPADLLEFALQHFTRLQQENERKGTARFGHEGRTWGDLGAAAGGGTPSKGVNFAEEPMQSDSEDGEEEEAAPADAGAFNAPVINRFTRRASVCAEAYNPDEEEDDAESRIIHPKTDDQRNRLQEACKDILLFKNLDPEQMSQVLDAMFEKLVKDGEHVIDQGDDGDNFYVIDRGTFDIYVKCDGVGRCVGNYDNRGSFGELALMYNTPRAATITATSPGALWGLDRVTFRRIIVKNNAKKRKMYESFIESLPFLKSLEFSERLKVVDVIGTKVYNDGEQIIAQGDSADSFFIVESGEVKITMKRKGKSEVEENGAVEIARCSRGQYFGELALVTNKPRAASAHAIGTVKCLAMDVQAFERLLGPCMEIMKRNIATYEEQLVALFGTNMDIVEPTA
TMEM16A act = activates or potentiates the mouse TMEM16A chloride channel | Q8BHY3 | HEK293 TMEM16A/YFP-H148Q/I152L, iodide quench fluorescence; stronger effect = lower value | B-score at 10 µM | 0.3% of 340,000 active | AID 623877;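 active = fluorescence-ratio B-score plate-corrected deviation score at least 3 library SD below zero, with starting fluorescence score within 5 deviations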;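 note: channel opened by trigger with iodide after compound preincubation; score built on the fluorescence ratio of max minus min over baseline; more negative score means more quench and so TMEM16A activation or potentiation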
PKA-R1A activ = PKA-R1A complex activation | 0.083% of 340,000 active | AID 504707 | PKA-R1A dissociation, Cy5-IP20 fluorescence polarization; scaled: DMSO 0%, 113 µM cGMP 100% | activation, % at 11.4 µM | P00514+P68181;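 active = percent activation above the mean of all tested compounds plus 3 SD, cut at about 19% in these data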;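 note: higher means more PKAc released from R1A so a rise in polarization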
ANO1 block = blocks the mouse calcium-activated chloride channel TMEM16A; Q8BHY3; HEK293 TMEM16A/YFP iodide influx fluorescence, ionomycin; normalized B-score (activity score, 25-100; higher = stronger inhibition) at 10 µM; 1.2% of 310,000 active; AID 588511;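 active = ratio plate-corrected score three or more library SD toward inhibition, starting fluorescence score within five deviations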;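 note: score derived from kinetic fluorescence span divided by baseline fluorescence per well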
CHT inh = inhibits the human high affinity choline transporter. CHT-expressing cells, membrane potential dye, choline response; stronger effect = lower value. B-score at 10 µM. 0.86% of 310,000 active;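 active = B-score over 3 SD under the library average, and starting fluorescence ratio not unusually high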;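 note: choline stimulus applied at its EC90 after an EC20 pre-addition; B-score computed on integrated fluorescence ratio after choline addition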
CHT act confirm = confirmation of human choline transporter (CHT) activators. shares compounds with CHT allo act. CHT-expressing cells, membrane potential dye fluorescence (FDSS); % of choline EC20–EC90 response window; HEK293 expressing CHT LV-AA mutant; choline added at its EC20. activation, % at 10 µM. 91% of 2,500 active. AID 504833;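 active = primary screen active, with duplicate mean activation above negative control mean plus 3 SD, cut at about 11% in these data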
HEK293 MP dye = CHT activator counter-screen hit in parental HEK293 cells | 62% of 2,500 active | ratio readout change at 10 µM, hits read low | membrane potential dye fluorescence (FDSS); measured after EC20 choline addition | AID 623908 | shares compounds with CHT allo act;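 active = duplicate-averaged ratio beyond 3 SD from buffer wells, up or down, though filed actives are nearly all decreases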
* = called active by the depositor. This is a sample that favours compounds with a hit; in the whole collection about 2.5% have one here.

`O=C(CCNS(=O)(=O)c1ccc(OC(F)(F)F)cc1)N1CCCC1` gave PKA-R2B activ -6, TMEM16A act inactive and PKA-R1A activ -6.
Screening O=C(COc1ccc(Br)cc1CNC1CCCC1)Nc1ccccc1 returned CHT allo act inactive, PKA-R2B activ -2, TMEM16A act inactive, PKA-R1A activ -4, ANO1 block inactive, CHT inh inactive, CHT act confirm 7 and HEK293 MP dye inactive.
COC(=O)CCCC1=CC2=C(c3ccccc3)C(=O)C(C)(OC(=O)C3CCCC3)C(=O)C2=CN1Cc1ccco1 (configuration not stated) was read as CHT allo act 9.1*, PKA-R2B activ -14, TMEM16A act inactive, PKA-R1A activ -13, ANO1 block inactive, CHT inh inactive, CHT act confirm 47* and HEK293 MP dye inactive.
COc1cccc(N=Nc2c(N)[nH]n3c(=O)cc(-c4ccccc4)nc23)c1 was read as CHT allo act inactive, PKA-R2B activ 3, TMEM16A act inactive, PKA-R1A activ -2, ANO1 block inactive and CHT inh inactive.
O=C(NCC1CC1)[C@@H]1C[C@H]1[C@@H](NP(=O)(c1ccccc1)c1ccccc1)c1ccccc1 was read as CHT allo act inactive, PKA-R2B activ -4, TMEM16A act inactive, PKA-R1A activ 0, ANO1 block inactive, CHT inh inactive, CHT act confirm -9 and HEK293 MP dye inactive.
Screening Nc1ccc(C(=O)OCc2ccncc2)cc1[N+](=O)[O-] returned CHT allo act inactive, PKA-R2B activ -5, TMEM16A act inactive, PKA-R1A activ -8, ANO1 block inactive, CHT inh inactive, CHT act confirm 35* and HEK293 MP dye -31*.
`CC1(C)CC(C(CCN(Cc2ccccc2)C(=O)c2ccco2)c2ccc(F)cc2)CCO1` (configuration not stated) gave CHT allo act 9.7*, PKA-R2B activ -3, TMEM16A act inactive, PKA-R1A activ -18, ANO1 block inactive, CHT inh inactive, CHT act confirm 56* and HEK293 MP dye inactive.
O=C(c1ccc(Oc2ccc([N+](=O)[O-])cc2Cl)cc1)N1CCCC1 was read as CHT allo act inactive, PKA-R2B activ 7, TMEM16A act inactive, PKA-R1A activ -4, ANO1 block inactive and CHT inh inactive.
Screening Clc1ccc(CSc2nncn2-c2ccc3c(c2)OCCO3)cc1 returned CHT allo act 13*, PKA-R2B activ -12, TMEM16A act inactive, PKA-R1A activ -6, ANO1 block inactive, CHT inh inactive, CHT act confirm 5 and HEK293 MP dye inactive.
CC1CC(C)CN(C(=O)c2nn(C)c3c2CSc2ccccc2-3)C1 (configuration not stated) was read as CHT allo act inactive, PKA-R2B activ -6, TMEM16A act inactive, PKA-R1A activ -12, ANO1 block inactive and CHT inh inactive.
Cc1cc(C)c2cc3c(ccn3C3OC[C@H](O)[C@H](O)[C@H]3O)cc2n1 (some centres not stated) was read as CHT allo act inactive, PKA-R2B activ -1, TMEM16A act inactive, PKA-R1A activ -9, ANO1 block inactive, CHT inh inactive, CHT act confirm 62* and HEK293 MP dye -46*.
CCCCCCCCCC1(CC(=O)OCC)SCCN1C(N)=O (configuration not stated) was read as PKA-R2B activ -11 and PKA-R1A activ -5.
`CN1CCc2c(sc3nc(SCC(N)=O)n(-c4ccc(Cl)cc4)c(=O)c23)C1` gave CHT allo act 6.8*, PKA-R2B activ -1, TMEM16A act inactive, PKA-R1A activ -8, ANO1 block inactive, CHT inh inactive, CHT act confirm 46* and HEK293 MP dye -34*.

Screens: PubChem, several laboratories
